# Shown is part of a subset that was picked to be rich in the strongest signals.
# B1: Flo10 (Saccharomyces cerevisiae), P36170 (protein)
# chain: MPVAARYIFLTGLFLLSVANVALGTTEACLPAGEKKNGMTINFYQYSLKDSSTYSNPSYMAYGYADAEKLGSVSGQTKLSIDYSIPCNGASDTCACSDDDATEYSASQVVPVKRGVKLCSDNTTLSSKTEKRENDDCDQGAAYWSSDLFGFYTTPTNVTVEMTGYFLPPKTGTYTFGFATVDDSAILSVGGNVAFECCKQEQPPITSTDFTINGIKPWNADAPTDIKGSTYMYAGYYYPIKIVYSNAVSWGTLPVSVVLPDGTEVNDDFEGYVFSFDDNATQAHCSVPNPAEHARTCVSSATSSWSSSEVCTECTETESTSYVTPYVTSSSWSSSEVCTECTETESTSTSTPYVTSSSSSSSEVCTECTETESTSYVTPYVSSSTAAANYTSSFSSSSEVCTECTETESTSTSTPYVTSSSWSSSEVCTECTETESTSYVTPYVSSSTAAANYTSSFSSSSEVCTECTETESTSTSTPYVTSSSSSSSEVCTECTETESTSYVTPYVSSSTAAANYTSSFSSSSEVCTECTETESTSTSTPYVTSSSWSSSEVCTECTETESTSYVTPYVSSSTAAANYTSSFSSSSEVCTECTETESTSTSTPYATSSTGTATSFTASTSNTMTSLVQTDTTVSFSLSSTVSEHTNAPTSSVESNASTFISSNKGSVKSYVTSSIHSITPMYPSNQTVTSSSVVSTPITSESSESSASVTILPSTITSEFKPSTMKTKVVSISSSPTNLITSYDTTSKDSTVGSSTSSVSLISSISLPSSYSASSEQIFHSSIVSSNGQALTSFSSTKVSSSESSESHRTSPTTSSESGIKSSGVEIESTSTSSFSFHETSTASTSVQISSQFVTPSSPISTVAPRSTGLNSQTESTNSSKETMSSENSASVMPSSSATSPKTGKVTSDETSSGFSRDRTTVYRMTSETPSTNEQTTLITVSSCESNSCSNTVSSAVVSTATTTINGITTEYTTWCPLSATELTTVSKLESEEKTTLITVTSCESGVCSETASPAIVSTATATVNDVVTVYSTWSPQATNKLAVSSDIENSASKASFVSEAAETKSISRNNNFVPTSGTTSIETHTTTTSNASENSDNVSASEAVSSKSVTNPVLISVSQQPRGTPASSMIGSSTASLEMSSYLGIANHLLTNSGISIFIASLLLAIV
# How the values were obtained:
# Experiment in all cases: glycan array binding signal (z-score within array); higher = stronger binding
# Conditions in all cases: glycan notation: IUPAC condensed, linker removed
# [1] = biological target: Fuc(a1-2)Gal(b1-3)GalNAc(a1-3)[Fuc(a1-2)]Gal(b1-4)Glc
# Summary of the method: (§1)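 The binding signal is a Z-score computed within each array. Data were drawn from 3228 arrays in the Consortium for Functional Glycomics database, restricted to those with a known protein sequence. Scores were averaged over arrays of the same protein sequence at different concentrations or buffers, and over linkers, and negative values can be taken as non-binding.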
# [2] = biological target: Fuc(a1-2)Gal(b1-3)GalNAc(a1-3)[Fuc(a1-2)]Gal(b1-4)GlcNAc
# Summary of the method: as §1
# [3] = biological target: Fuc(a1-2)Gal(b1-4)[Fuc(a1-3)]GlcNAc(b1-2)Man(a1-3)[Fuc(a1-2)Gal(b1-4)[Fuc(a1-3)]GlcNAc(b1-2)Man(a1-6)]Man(b1-4)GlcNAc(b1-4)GlcNAc
# Summary of the method: as §1
# [4] = biological target: Fuc(a1-2)Gal6S(b1-4)GlcNAc
# Summary of the method: as §1
# Fuc(a1-2)[Gal(a1-3)]Gal = biological target: Fuc(a1-2)[Gal(a1-3)]Gal
# Summary of the method: as §1
# [5] = biological target: Fuc(a1-2)[GalNAc(a1-3)]Gal(b1-3)GalNAc(a1-3)[Fuc(a1-2)]Gal(b1-4)GlcNAc
# Summary of the method: as §1
# [6] = biological target: Fuc(a1-2)[GalNAc(a1-3)]Gal(b1-3)GlcNAc
# Summary of the method: as §1
# [7] = biological target: Fuc(a1-2)[GalNAc(a1-3)]Gal(b1-4)GlcNAc(b1-2)Man(a1-3)[Fuc(a1-2)[GalNAc(a1-3)]Gal(b1-4)GlcNAc(b1-2)Man(a1-6)]Man(b1-4)GlcNAc(b1-4)GlcNAc
# Summary of the method: as §1
# [8] = biological target: Fuc(a1-2)[GalNAc(a1-3)]Gal(b1-4)GlcNAc(b1-3)Gal(b1-4)GlcNAc
# Summary of the method: as §1
# [9] = biological target: Fuc(a1-2)[GalNAc(a1-3)]Gal(b1-4)GlcNAc(b1-3)Gal(b1-4)GlcNAc(b1-3)Gal(b1-4)GlcNAc
# Summary of the method: as §1
# [10] = biological target: Fuc(a1-2)[GalNAc(a1-4)]Gal(b1-4)GlcNAc
# Summary of the method: as §1
# Gal(a1-2)Gal = biological target: Gal(a1-2)Gal
# Summary of the method: as §1
# [11] = biological target: Gal(a1-3)Gal(b1-4)GlcNAc(b1-3)GalNAc
# Summary of the method: as §1
# [12] = biological target: Gal(b1-3)GalNAc(a1-3)[Fuc(a1-2)]Gal(b1-4)Glc
# Summary of the method: as §1
# [13] = biological target: Gal(b1-3)GalNAc(b1-4)[Neu5Ac(a2-3)]Gal(b1-4)Glc
# Summary of the method: as §1
# [14] = biological target: Gal(b1-3)GlcNAc(a1-6)Gal(b1-4)GlcNAc
# Summary of the method: as §1
# [15] = biological target: Gal(b1-3)GlcNAc(b1-3)Gal(b1-3)GlcNAc
# Summary of the method: as §1
# [16] = biological target: Gal(b1-3)GlcNAc(b1-3)Gal(b1-4)GlcNAc
# Summary of the method: as §1
# [17] = biological target: Gal(b1-4)GlcNAc(b1-2)Man(a1-6)[GlcNAc(b1-2)Man(a1-3)]Man(b1-4)GlcNAc(b1-4)GlcNAc
# Summary of the method: as §1
# [18] = biological target: Gal3S(b1-4)[Fuc(a1-3)]Glc6S
# Summary of the method: as §1
# GalNAc(a1-3)GalNAc = biological target: GalNAc(a1-3)GalNAc
# Summary of the method: as §1
# [19] = biological target: GalNAc(a1-3)GalNAc(a1-3)Gal(a1-4)Gal(b1-4)GlcNAc
# Summary of the method: as §1
# Glc(a1-4)Glc = biological target: Glc(a1-4)Glc
# Summary of the method: as §1
# [20] = biological target: GlcNAc(b1-2)Gal(b1-3)GalNAc
# Summary of the method: as §1
# [21] = biological target: GlcNAc(b1-2)Man(a1-3)[GlcNAc(b1-2)Man(a1-6)]Man(b1-4)GlcNAc(b1-4)GlcNAc
# Summary of the method: as §1
# [22] = biological target: GlcNAc(b1-3)Gal(b1-4)GlcNAc
# Summary of the method: as §1
# [23] = biological target: GlcNAc(b1-4)Gal(b1-4)GlcNAc
# Summary of the method: as §1
# Kdn(a2-3)Gal(b1-3)GalNAc = biological target: Kdn(a2-3)Gal(b1-3)GalNAc
# Summary of the method: as §1
# Kdn(a2-3)Gal(b1-4)GlcNAc = biological target: Kdn(a2-3)Gal(b1-4)GlcNAc
# Summary of the method: as §1
# [24] = biological target: Man(a1-2)Man(a1-6)[Man(a1-3)]Man(a1-6)[Man(a1-2)Man(a1-2)Man(a1-3)]Man(b1-4)GlcNAc(b1-4)GlcNAc
# Summary of the method: as §1
binder,measurement,setting,value
B1,glycan array binding signal (z-score),[1],-0.704
same,glycan array binding signal (z-score),[2],0.044
same,glycan array binding signal (z-score),[3],-0.165
same,glycan array binding signal (z-score),[4],0.331
same,glycan array binding signal (z-score),Fuc(a1-2)[Gal(a1-3)]Gal,-0.579
same,glycan array binding signal (z-score),[5],1.12
same,glycan array binding signal (z-score),[6],-0.144
same,glycan array binding signal (z-score),[7],3.27
same,glycan array binding signal (z-score),[8],4.78
same,glycan array binding signal (z-score),[9],5.34
same,glycan array binding signal (z-score),[10],-0.76
same,glycan array binding signal (z-score),Gal(a1-2)Gal,3.67
same,glycan array binding signal (z-score),[11],-0.351
same,glycan array binding signal (z-score),[12],3.64
same,glycan array binding signal (z-score),[13],0.092
same,glycan array binding signal (z-score),[14],0.52
same,glycan array binding signal (z-score),[15],3.58
same,glycan array binding signal (z-score),[16],0.23
same,glycan array binding signal (z-score),[17],0.034
same,glycan array binding signal (z-score),[18],-0.042
same,glycan array binding signal (z-score),GalNAc(a1-3)GalNAc,0.641
same,glycan array binding signal (z-score),[19],1.74
same,glycan array binding signal (z-score),Glc(a1-4)Glc,-0.77
same,glycan array binding signal (z-score),[20],-0.768
same,glycan array binding signal (z-score),[21],-0.394
same,glycan array binding signal (z-score),[22],-0.536
same,glycan array binding signal (z-score),[23],-0.716
same,glycan array binding signal (z-score),Kdn(a2-3)Gal(b1-3)GalNAc,0.113
same,glycan array binding signal (z-score),Kdn(a2-3)Gal(b1-4)GlcNAc,-0.202
same,glycan array binding signal (z-score),[24],-0.712

# From the supplement of paper PMC8728848
